Our source for the growth values is PubChem BioAssay (NCI).

This is part of a sample that, as a whole, favours compounds with a hit. Of some 83,000 tested, about 20% had one in any assay.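 How to read the values: 0–100, growth inhibition (40 = 60% inhibited); 0, no net growth; -100 to 0, cell death (-40 = 40% of starting cells died; -100 = all dead).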 A number with no mark means an inactive call. The source made the active and inactive calls. The calls were made as follows: active = growth percent below 10; inactive = the rest.

This test has as its system HL-60(TB) leukemia. In words: NCI-60 one-dose screen, 48 h (100 = growth as untreated, 0 = no growth, -100 = all killed). The conditions noted are these: 10 µM unless noted.
On to `C=C1C(=O)O[C@@H]2C[C@@H](C)CCC(=O)[C@](C)(OC(C)=O)C[C@H](OC(=O)/C(C)=C\C)[C@@H]12`, for which the growth is 26.4%.
`CC1(C)CC[C@]2(C(=O)NCCCCCCN(CCCN)CCCN)CC[C@]3(C)C(=CC[C@@H]4[C@@]5(C)CC[C@H](O)C(C)(C)[C@@H]5CC[C@]43C)[C@@H]2C1`: the growth was 99.1%.
As for `C=CCn1c(SCC(=O)Nc2ccc(C(=O)/C=C/c3cc(OC)c(OC)c(OC)c3)cc2)nnc1-c1c[nH]c2ccccc12`, the growth was -15.1% (active).
Consider `Oc1ccc(CSc2nnc(-c3ccc(Br)cc3)n2-c2ccccc2)c2cccnc12`, for which the growth is 27.5%.
For `CCCCSc1nnc(-c2ccc(-c3ccc(Cl)cc3)nc2C)o1`, the growth is 91.9%.
With `Nn1c(=O)n(-c2cccc(C(F)(F)F)c2)c(=O)c2cc(-c3ccc(F)cc3F)ccc21`, the growth is -45.9% (active).
Consider `O=C(CCCCCCN1CC(=O)N2[C@@H](c3cccs3)c3[nH]c4ccccc4c3C[C@H]2C1=O)NO`, for which the growth was 100%.
Regarding `C=C(C)[C@@H]1CC[C@]2(COP(=O)(OCC)OCC)CC[C@]3(C)[C@H](CC[C@@H]4[C@@]5(C)CC[C@H](OP(=O)(OCC)OCC)C(C)(C)[C@@H]5CC[C@]43C)[C@@H]12`, the growth is 16.2%.
With `Cn1cc(-c2nn3cc(-c4ccncc4)nc3s2)c2cc(F)ccc21`, the growth was -1.16% (active).
As for `O=C1CCCC2=C1C(c1c[nH]c3ccc(Br)cc13)Cc1cc(Br)ccc1N2` (stereo not given), the growth is 12.9%.
Turning to `Clc1ccc2c(OCCCN3CCOCC3)c3oc4ccccc4c3nc2c1`, the growth is 42.1%.
For `Cn1ccnc1C(=O)/C=C/c1ccc(NC(=O)Nc2ccc(F)cc2)cc1`, the growth was 7.58% (active).
With `Nc1ccc(-c2nnc(SCc3ccc(O)c4ncccc34)n2-c2ccccc2)cc1`, the growth is 11.5%.
Consider `Nc1nc(N)c2c(n1)NC(c1ccc(C(F)(F)F)cc1)CC(c1ccc(Nc3nc(NCCO)nc(Nc4ccc(Cl)cc4)n3)cc1)=N2` (stereo not given), for which the growth is -28.3% (active).
In the case of `CC(=O)N1N=C(c2cccc(-n3cccc3)c2)CC1c1cccc(F)c1` (stereo not given), the growth is 108%.
Take `CCCCCCNC(=O)Oc1ccc(/C(=C(/C)c2ccccc2)c2ccc(OCCN(C)C)cc2)cc1`: the growth was 23.2%.
On to `O=C(CSc1nc2ccccc2c(=O)n1-c1ccc(Cl)cc1)N/N=C/c1ccc(Oc2ccc(Cl)cc2)cc1`, for which the growth is 111%.
Under `CCOC(=O)C(=O)CC(=O)N1C(=S)NC(=O)C1CC(C)C` (stereo not given) stands 111%; under `COc1ccc(-c2nc3ccc(-c4nnc(SCC(=O)Nc5ccc(C(=O)/C=C/c6ccc(Cl)cc6)cc5)o4)cc3[nH]2)cc1OC`, 88.7%.
Under `CCCC(=O)NC(c1cccc(N(C)C)c1)c1cc(C)c2cccnc2c1O` (stereo not given) stands 0.32% (active); under `C#CCN(C)CCCOc1ccc(NCc2ccc(/C=C/C(=O)NO)cc2)cc1Cl`, 6.07% (active).
For `NS(=O)(=O)c1ccc(Nc2cc(-c3ccccc3)nc(SCC(=O)c3ccccc3)n2)cc1`, the growth was 106%.
As for `COc1ccccc1-n1cc(C#N)c(N)c1C(=O)c1ccc(Cl)cc1`, the growth is 36.5%.
The value for `CCN(CC)CCOc1ccc(C(=C(C)c2ccc(OC)cc2)c2ccc(OCCN(CC)CC)cc2)cc1` was -42.9% (active).
`O=C(NNc1nc2cc(F)c(F)cc2n2cccc12)c1cnccn1`: the growth is 3.67% (active).
Under `CCNCc1c(-c2cccc(OC(F)(F)F)c2)[nH]c2ccc(N3CCCC3)cc2c1=O` stands -8.31% (active); under `Cc1ccc(-c2cc3nc(C(Cl)Cl)nc(-c4ccco4)n3n2)cc1`, -11.9% (active); under `CCOC(=O)c1c(Nc2ccccc2)nn2c(N)c(C#N)c(-c3ccc(F)cc3)nc12`, 72.6%.
With `O=C1NC(=O)/C(=C/c2ccc(OCc3cc4ccccc4nc3Cl)cc2)S1`, the growth was 100%.
`Clc1cccc(/C=N/Nc2nc(N/N=C/c3cccc(Cl)c3)nc(N3CCCCC3)n2)c1`: the growth is 97%.
Under `O=C(COc1ccc(C2SCC(=O)N2c2ccc(F)cc2)cc1)c1ccccc1` (stereo not given) stands 98.6%; under `Cc1ccc(NC(=O)c2cccc(CN3CCN(C)CC3)c2)cc1Oc1ccc(-c2[nH]nc3ncnc(N)c23)cc1`, 46.8%.
The value for `O=C(/C=C/c1ccccc1Cl)Nc1ncc(Cc2cc(Cl)ccc2Cl)s1` was 3.08% (active); that for `C=C(C=O)[C@@H]1CC[C@]2(COC(C)=O)CC[C@]3(C)C(CC[C@@H]4[C@@]5(C)CC[C@H](OC(C)=O)C(C)(C)[C@@H]5CC[C@]43C)[C@@H]12` (stereo not given in full) was -10.9% (active).
Turning to `Oc1[nH]c2ccc(Cl)cc2c1N=Nc1nc(N=Nc2c(O)[nH]c3ccc(Cl)cc23)nc(N2CCOCC2)n1`, the growth is 72.2%.
In the case of `COc1ccc(C(=O)n2cc(C=O)c3ccccc32)cc1`, the growth was 93.7%.
On to `Oc1ccccc1/C=N/Nc1nc(N/N=C/c2ccccc2O)nc(N2CCOCC2)n1`, for which the growth is 3.74% (active).
`CC(C)(C)c1cc(NC(=O)Nc2ccc(-c3cn4c5c(sc4n3)CCc3c[nH]cc3-5)cc2)no1`: the growth was 9.58% (active).
Turning to `N#C/C(=C\c1cccc2c1OCO2)C(=O)Nc1sc2c(c1C#N)CCCC2`, the growth was 105%.
Turning to `COc1cc(-c2nn(C(C)(C)C)cc2-c2ccnc(NCCCNS(=O)(=O)c3ccc(Cl)cc3)n2)ccc1Cl`, the growth is 64.9%.
